We go through seven molecules from PubChem BioAssay (EPA / NIEHS).

The nature of assay [1]: ATG_DR4_LXR_CIS: Attagene CIS-FACTORIAL HepG2 Assay for human Liver X Receptor (LXR), DR4 submotif (AID 2282929). As to conditions: HepG2 Attagene DR4 cis-reporter, mRNA transcription; actives raise or lower the signal. An outline of the steps: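 DR4 cis-reporter in HepG2, 24 h exposure. Detection: RT-PCR, 6-FAM labelling, CE fragment analysis. Endpoint fitted bidirectionally, DMSO = baseline.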

Assay [2] concerns the target Aryl hydrocarbon receptor (Homo sapiens) (UniProt P35869). Description: ATG_Ahr_CIS: Attagene CIS-FACTORIAL HepG2 Assay for human Aryl Hydrocarbon Receptor (Ahr) (AID 2282930). The note with it: HepG2 AhR cis-factorial reporter transcription; actives raise or lower the signal. An outline of the steps: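 HepG2 cells transiently transfected with cis-element-driven multiplexed reporter transcription units; endogenous transcription factor activity measured as reporter mRNA 24 h after dosing. RT-PCR, 6-FAM labelling, HpaI digestion, capillary electrophoresis; bidirectional fitting versus DMSO baseline.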

Assay [3] is described as follows: ATG_AP_1_CIS: Attagene CIS-FACTORIAL HepG2 Assay for human Activator Protein 1 (AP-1) (AID 2282931). The note with it: HepG2 Attagene cis-factorial AP-1 reporter mRNA; actives raise or lower the signal. Summed up: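 Cis-regulated reporter units transiently expressed in HepG2 report endogenous transcription-factor activity. Signal: reporter mRNA at 24 h, via RT-PCR and fluorescent capillary electrophoresis. Endpoint derived by bidirectional fitting, DMSO as negative control.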

Assay [4] can be described thus: ATG_AP_2_CIS: Attagene CIS-FACTORIAL HepG2 Assay for human Activator Protein 2 (AP-2) (AID 2282932). As to conditions: HepG2 AP-2 cis-reporter, Attagene transcription factor profiling; actives raise or lower the signal. An outline of the steps: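 Cells (HepG2) transfected with promoter-driven reporter constructs, treated 24 h. Total RNA reverse-transcribed, reporter cDNA PCR-amplified, FAM-labelled by primer extension, digested, resolved by capillary electrophoresis. Activity fitted both directions versus DMSO.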

A short description of assay [5]: ATG_BRE_CIS: Attagene CIS-FACTORIAL HepG2 Assay for human Bone Morphogenetic Protein (BMP) Response Element (BRE) (AID 2282933). The note with it: HepG2 BMP response element reporter, Attagene transcription factor profiling; actives raise or lower the signal. Summed up:
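A HepG2 multiplex reporter system measured inducible reporter mRNA 24 h post-dosing. Detection: RT-PCR, 6-FAM primer extension, HpaI digestion, capillary electrophoresis. Activity fitted bidirectionally relative to DMSO.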

The target of assay [6] is Retinoic acid receptor alpha (Homo sapiens) (UniProt P10276). Put plainly: ATG_DR5_RAR_CIS: Attagene CIS-FACTORIAL HepG2 Assay for human Retinoic Acid Receptor Alpha (RARE), DR5 submotif (AID 2282934).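 As to AC50: reporter responds to endogenous RAR alpha beta and gamma in HepG2 not RARA alone.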 The note with it: HepG2 Attagene cis-factorial RARE DR5 reporter, mRNA; actives raise or lower the signal. Summed up:
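HepG2 cells transiently transfected with multiplexed reporter units under cis (DR5 RARE) promoters, so endogenous transcription factor activity is measured. After 24 h compound exposure, reporter mRNA is quantified by RT-PCR with fluorescent labelling and capillary electrophoresis; bidirectional fitting versus DMSO.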

Assay [7] can be described thus: ATG_E_Box_CIS: Attagene CIS-FACTORIAL HepG2 Assay for human Enhancer Box (E-box) (AID 2282936). The note with it: HepG2 E-box cis-reporter transcription, actives raise or lower the signal. Summed up: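 Endogenous transcription factor activity was sensed in human HepG2 liver cells through transfected cis-promoter reporter units. After 24 h of dosing, total RNA was reverse-transcribed and reporter cDNA resolved by capillary electrophoresis.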

Assay [8] can be described thus: ATG_M_61_CIS: Attagene CIS-FACTORIAL HepG2 Assay for M61 Transcription Factor (Internal Marker) (AID 2282937). The note with it: HepG2 Attagene CIS-FACTORIAL M61 internal marker reporter; actives raise or lower the signal. Summed up: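 Background-control endpoint: HepG2 cells with cis-regulated reporter constructs, 24 h exposure, reporter mRNA detected via fluorescent primer extension and capillary electrophoresis; values from bidirectional fitting with DMSO baseline.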

Assay [9] can be described thus: ATG_EGR_CIS: Attagene CIS-FACTORIAL HepG2 Assay for human Early Growth Response 1 (EGR1) (AID 2282938). As to conditions: HepG2 Attagene CIS-FACTORIAL EGR reporter mRNA; actives raise or lower the signal. An outline of the steps: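 Endpoint derived by bidirectional fitting versus DMSO vehicle. Method: cis-promoter reporter units transfected into HepG2, 24 h dosing, RNA isolation, RT-PCR with 6-FAM primer extension and HpaI digestion, then capillary electrophoresis fluorescence detection.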

A short description of assay [10]: ATG_M_19_CIS: Attagene CIS-FACTORIAL HepG2 Assay for M19 Transcription Factor (Internal Marker) (AID 2282939). The note with it: HepG2 Attagene CIS-FACTORIAL M19 internal marker reporter; actives raise or lower the signal. Summed up:
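Chemical-treated HepG2 (24 h) with MRTU constructs; reporter transcripts detected by fluorescent RT-PCR fragment analysis on capillary electrophoresis. Internal background marker, DMSO as baseline.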

Assay [11] is described as follows: ATG_ERE_CIS: Attagene CIS-FACTORIAL HepG2 Assay for Estrogen Response Element (ERE) (AID 2282940). As to conditions: HepG2 ERE cis-reporter, Attagene RNA transcript; actives raise or lower the signal. Summed up: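 Human liver cells (HepG2) bearing transiently transfected, promoter-regulated reporter units were exposed 24 h. Reporter mRNA induction was detected by capillary electrophoresis of labelled RT-PCR products and fitted bidirectionally to DMSO.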

Assay [12] can be described thus: ATG_Ets_CIS: Attagene CIS-FACTORIAL HepG2 Assay for human Erythroblast Transformation Specific (ETS) (AID 2282941). As to conditions: HepG2 ETS cis-reporter transcription, actives raise or lower the signal. Summed up: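 RT-PCR/capillary electrophoresis fluorescence read-out of reporter mRNA; HepG2 transient multi-reporter transfection; 24 h compound exposure; gain or loss of signal fitted bidirectionally relative to DMSO.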

Assay [13] addresses Hepatocyte nuclear factor 3-beta (Homo sapiens) (UniProt Q9Y261). Put plainly: ATG_FoxA2_CIS: Attagene CIS-FACTORIAL HepG2 Assay for human Forkhead box A2 (FOXA2) (AID 2282942). As to conditions: HepG2 cis-reporter transcription factor activity, 24 h; actives raise or lower the signal. An outline of the steps:
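Measured: reporter mRNA induction or loss in HepG2 transiently carrying multiple cis-regulated reporter units, 24 h after dosing. Quantified by RT-PCR plus capillary electrophoresis, normalised to DMSO.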

Assay [14] in a line: ATG_FoxO_CIS: Attagene CIS-FACTORIAL HepG2 Assay for human Forkhead box O (FoxO) (AID 2282943). The note with it: HepG2 Attagene cis-reporter, FoxO element, mRNA; actives raise or lower the signal. An outline of the steps: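 HepG2 cells transiently transfected with cis-promoter-driven multiple reporter transcription units; 24 h after chemical dosing, reporter mRNA quantified by RT-PCR, fluorescent primer extension, HpaI digestion and capillary electrophoresis. Bidirectional fitting versus DMSO baseline.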

The nature of assay [15]: ATG_GATA_CIS: Attagene CIS-FACTORIAL HepG2 Assay for human GATA Binding Protein (AID 2282944). The note with it: HepG2 GATA cis-element reporter, Attagene multiplex mRNA; actives raise or lower the signal. An outline of the steps:
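Transfected cis-reporter HepG2 cells were treated with chemicals for 24 hours. Total RNA was then converted to cDNA, amplified with reporter-specific primers and analysed by fluorescent capillary electrophoresis, using DMSO-treated wells as baseline.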

Assay [16] is described as follows: ATG_GLI_CIS: Attagene CIS-FACTORIAL HepG2 Assay for human Zinc Finger Protein GLI1 (AID 2282945). As to conditions: HepG2, Attagene cis-factorial reporter mRNA, GLI element; actives raise or lower the signal. An outline of the steps:
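HepG2 cells transiently transfected with cis-promoter multiplexed reporter units report endogenous transcription factor activity. After 24 h chemical exposure, reporter mRNA was quantified by RT-PCR, 6-FAM labelling, HpaI digestion and capillary electrophoresis, with bidirectional fitting against DMSO.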

Assay [17] can be described thus: ATG_GRE_CIS: Attagene CIS-FACTORIAL HepG2 Assay for human Glucocorticoid Response Elements (GRE) (AID 2282947). As to conditions: HepG2 GRE cis-reporter, Attagene multiplex mRNA; actives raise or lower the signal. An outline of the steps:
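Cells (HepG2) bearing transfected cis-promoter reporter transcription units were treated with chemical for 24 hours. Reporter mRNA was measured via RT-PCR with capillary electrophoresis, and activity was fitted in both directions relative to DMSO.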

Assay [18] in a line: ATG_ISRE_CIS: Attagene CIS-FACTORIAL HepG2 Assay for human Interferon Regulatory Factor 1 (IRF1) binding to an Interferon-Stimulated Response Element (ISRE) (AID 2282948). The note with it: HepG2 ISRE cis-reporter (Attagene), mRNA transcription readout; actives raise or lower the signal. An outline of the steps: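 Read-out: fluorescent RT-PCR products resolved by capillary electrophoresis, reporting endogenous transcription factor activity via ISRE-driven reporter mRNA in transfected HepG2 cells dosed for 24 h; gain or loss fitted relative to DMSO.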

Assay [19] concerns the target Transcription factor E2F1 (Homo sapiens) (UniProt Q01094). Description: ATG_E2F_CIS: Attagene CIS-FACTORIAL HepG2 Assay for human E2F Transcription Factor 1 (AID 2282935). As to conditions: HepG2 Attagene cis-reporter, E2F reporter RNA transcripts; actives raise or lower the signal. Summed up: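 First, HepG2 cells were transfected with reporter transcription units. Next, they were dosed for 24 h. Then RNA was isolated, converted to cDNA, PCR-amplified, FAM-labeled, HpaI-digested and analyzed by capillary electrophoresis.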

Assay [20] deals with Bile acid receptor (Homo sapiens) (UniProt Q96RI1). Description: ATG_IR1_CIS: Attagene CIS-FACTORIAL HepG2 Assay for human Nuclear Receptor Subfamily 1 Group H Member 4 (NR1H4), IR1 submotif (AID 2282946). The note with it: IR1 reporter transcription, actives raise or lower the signal. An outline of the steps: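 Readout: reporter transcript levels by RT-PCR with fluorescent capillary electrophoresis, from HepG2 cells transiently transfected with multiplexed cis-regulated reporters and dosed 24 h. Gain- or loss-of-signal fitted versus DMSO negative control.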
Bile acid receptor (Homo sapiens), sequence (Q96RI1 whole entry, looked up): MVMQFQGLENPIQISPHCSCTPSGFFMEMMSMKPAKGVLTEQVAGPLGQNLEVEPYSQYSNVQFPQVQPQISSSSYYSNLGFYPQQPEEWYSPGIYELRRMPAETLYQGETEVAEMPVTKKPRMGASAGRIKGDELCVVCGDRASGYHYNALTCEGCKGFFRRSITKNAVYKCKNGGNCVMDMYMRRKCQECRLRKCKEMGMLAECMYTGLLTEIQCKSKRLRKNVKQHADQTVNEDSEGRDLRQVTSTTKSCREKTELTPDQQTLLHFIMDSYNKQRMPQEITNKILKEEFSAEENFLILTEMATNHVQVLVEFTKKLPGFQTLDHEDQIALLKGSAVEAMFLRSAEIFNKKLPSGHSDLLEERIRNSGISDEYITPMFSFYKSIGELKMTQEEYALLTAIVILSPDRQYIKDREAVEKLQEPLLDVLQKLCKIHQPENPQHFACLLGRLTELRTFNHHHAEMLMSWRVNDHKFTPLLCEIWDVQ

Molecules are shown by their SMILES. Active and inactive are the calls of the source. The calls were made as follows: active = hit-call score of the fitted dose curve at least 0.9, where 1 is the maximum; inactive = score below 0.9.

Aryl hydrocarbon receptor (Homo sapiens), sequence (P35869 whole entry, looked up): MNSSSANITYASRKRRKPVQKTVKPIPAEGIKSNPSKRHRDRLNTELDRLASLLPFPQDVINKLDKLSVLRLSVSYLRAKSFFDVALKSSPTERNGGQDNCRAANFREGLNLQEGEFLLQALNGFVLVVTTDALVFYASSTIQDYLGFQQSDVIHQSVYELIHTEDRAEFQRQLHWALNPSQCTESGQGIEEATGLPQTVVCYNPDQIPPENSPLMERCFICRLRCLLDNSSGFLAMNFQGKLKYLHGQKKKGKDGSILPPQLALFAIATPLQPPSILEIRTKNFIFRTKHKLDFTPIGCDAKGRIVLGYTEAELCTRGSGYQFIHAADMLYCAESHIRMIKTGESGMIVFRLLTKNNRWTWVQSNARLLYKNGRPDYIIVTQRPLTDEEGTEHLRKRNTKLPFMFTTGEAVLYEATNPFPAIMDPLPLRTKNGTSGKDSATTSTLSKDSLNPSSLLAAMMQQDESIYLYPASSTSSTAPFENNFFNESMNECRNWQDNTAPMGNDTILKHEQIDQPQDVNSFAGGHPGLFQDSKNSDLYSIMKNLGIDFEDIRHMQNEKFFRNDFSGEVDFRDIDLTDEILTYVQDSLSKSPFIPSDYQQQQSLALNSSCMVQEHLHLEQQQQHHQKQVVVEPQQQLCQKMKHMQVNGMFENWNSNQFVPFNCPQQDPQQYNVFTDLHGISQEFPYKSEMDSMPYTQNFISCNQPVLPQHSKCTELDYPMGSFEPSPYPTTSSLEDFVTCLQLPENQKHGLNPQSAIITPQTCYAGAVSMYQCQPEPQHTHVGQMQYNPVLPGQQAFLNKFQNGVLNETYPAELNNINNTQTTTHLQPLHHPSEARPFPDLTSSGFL
Transcription factor E2F1 (Homo sapiens), sequence (Q01094 whole entry, looked up): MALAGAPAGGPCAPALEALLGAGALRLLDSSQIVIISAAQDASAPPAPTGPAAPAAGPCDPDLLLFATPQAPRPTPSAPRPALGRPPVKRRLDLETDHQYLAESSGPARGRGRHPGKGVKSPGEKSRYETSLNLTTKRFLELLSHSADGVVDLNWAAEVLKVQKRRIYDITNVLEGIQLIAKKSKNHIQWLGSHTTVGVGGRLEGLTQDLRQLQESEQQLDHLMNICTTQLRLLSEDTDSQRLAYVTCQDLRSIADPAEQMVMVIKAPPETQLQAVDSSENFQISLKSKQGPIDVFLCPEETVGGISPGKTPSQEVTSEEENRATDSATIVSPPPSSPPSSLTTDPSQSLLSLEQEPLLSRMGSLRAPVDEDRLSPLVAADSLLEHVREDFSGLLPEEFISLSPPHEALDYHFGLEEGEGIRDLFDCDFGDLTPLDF
Hepatocyte nuclear factor 3-beta (Homo sapiens), sequence (Q9Y261 whole entry, looked up): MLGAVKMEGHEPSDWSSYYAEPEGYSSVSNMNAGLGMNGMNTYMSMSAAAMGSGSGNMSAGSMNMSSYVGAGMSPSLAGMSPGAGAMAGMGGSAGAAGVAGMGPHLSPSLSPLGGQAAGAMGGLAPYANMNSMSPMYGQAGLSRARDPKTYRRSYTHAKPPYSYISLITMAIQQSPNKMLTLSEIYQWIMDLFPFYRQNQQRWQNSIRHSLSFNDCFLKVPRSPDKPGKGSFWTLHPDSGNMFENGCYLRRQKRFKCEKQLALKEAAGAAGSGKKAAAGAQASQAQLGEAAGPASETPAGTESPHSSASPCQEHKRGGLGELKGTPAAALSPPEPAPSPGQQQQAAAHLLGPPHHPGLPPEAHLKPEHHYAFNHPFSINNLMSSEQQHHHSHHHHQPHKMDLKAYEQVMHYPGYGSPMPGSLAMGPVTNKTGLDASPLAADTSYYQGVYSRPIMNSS
Retinoic acid receptor alpha (Homo sapiens), sequence (P10276 whole entry, looked up): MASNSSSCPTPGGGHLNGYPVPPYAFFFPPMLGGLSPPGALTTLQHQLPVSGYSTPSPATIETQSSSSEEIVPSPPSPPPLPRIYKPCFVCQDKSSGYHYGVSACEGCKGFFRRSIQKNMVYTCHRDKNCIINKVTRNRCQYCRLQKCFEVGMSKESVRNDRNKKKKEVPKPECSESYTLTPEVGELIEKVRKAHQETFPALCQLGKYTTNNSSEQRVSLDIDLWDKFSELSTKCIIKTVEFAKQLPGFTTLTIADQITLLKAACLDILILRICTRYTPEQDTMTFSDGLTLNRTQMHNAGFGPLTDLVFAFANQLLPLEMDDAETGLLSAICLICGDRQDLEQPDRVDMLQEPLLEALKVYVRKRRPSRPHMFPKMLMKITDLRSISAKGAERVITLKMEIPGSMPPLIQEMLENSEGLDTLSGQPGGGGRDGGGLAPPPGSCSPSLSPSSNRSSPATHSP

`O=C(NC(=O)c1c(F)cccc1F)Nc1cc(Cl)c(F)c(Cl)c1F`: the AC50 in assay [1] is 0.512 µM (active). The result in assay [2], in assay [3], in assay [4], in assay [5], in assay [6] and in [7] was inactive. Further, the molecule was classed as inactive in assay [8], in assay [9], in [10], in [11], in assay [12] and in assay [13]. Also, the molecule was called inactive in assay [14], in assay [15], in assay [16], in assay [17] and in [18].

For `c1ccc(-c2cccc(-c3ccccc3)c2)cc1`, the AC50 is 27.4 µM (active) in assay [1], 21.9 µM (active) in [2] and 26.4 µM (active) in assay [11]. Besides, the call in assay [3], in [4], in [5], in assay [19], in [7] and in [8] was inactive. Also, the outcome in assay [9], in assay [10], in assay [12], in assay [13], in [14] and in assay [15] was inactive. Further, the result in assay [16], in assay [20] and in assay [18] was inactive.

For `O=C(O)COc1ccc(Cl)cc1`, the molecule was classed as inactive in assay [1], in assay [2], in [3], in assay [4], in assay [5] and in [6]. For the same molecule, the outcome in assay [7], in assay [9], in assay [10], in assay [11], in assay [12] and in assay [13] was inactive. The molecule was called inactive in assay [14], in assay [15], in [16], in [17] and in [18].

`CN(C)CCN(C)C`: the outcome in assay [1], in assay [2], in assay [3], in assay [4], in [5] and in [19] was inactive. Also, the outcome in [7], in [8], in [9], in [10], in [11] and in assay [12] was inactive. Also, the molecule was classed as inactive in assay [13], in assay [14], in assay [15], in [16], in assay [20] and in assay [17]. The outcome in assay [18] was inactive.

Regarding `CC(C)(C)c1cc([N+](=O)[O-])cc(C(C)(C)C)c1O`, the result in assay [1], in assay [2], in assay [7], in assay [8], in assay [9] and in assay [10] was inactive. Further, the result in [11], in assay [13], in assay [14], in assay [15], in assay [16] and in [20] was inactive. Moreover, the molecule was classed as inactive in assay [18]. Also, the AC50 in [3] is 0.948 µM (active); in assay [4] it was 16.3 µM (active); in [5], 2.01 µM (active); in assay [6], 2.85 µM (active); in assay [12], 52.1 µM (active).

Take `CCOC(=O)c1ccccc1S(=O)(=O)NC(=O)Nc1nc(Cl)cc(OC)n1`: the outcome in [1], in [2], in [3], in [4], in assay [5] and in [6] was inactive. In addition, the outcome in assay [7], in assay [8], in assay [9], in assay [10], in [11] and in [12] was inactive. Besides, the result in [13], in [14], in [15], in [16], in assay [20] and in assay [17] was inactive. The outcome in assay [18] was inactive.

As for `CC(c1ccc(O)cc1)c1ccc(O)cc1`, the result in assay [1], in [2], in assay [3], in assay [4], in assay [5] and in [19] was inactive. The outcome in [7], in assay [8], in assay [9], in assay [10], in [13] and in assay [14] was inactive. Moreover, the outcome in assay [15], in assay [16] and in assay [18] was inactive. Further, the results for the AC50 in assay [11] and in [12] were 0.701 µM (active) and 137 µM (active), respectively.

In general, AC50 refers to the concentration giving half of the maximal activity seen.
